Compound activity from PubChem BioAssay.
POLI inh: qHTS for Inhibitors of Polymerase Iota | 390,000 compounds, 1% hits | DNA polymerase iota (Homo sapiens), Q9UNA4 | Potency, µM (series often up to 115 µM), for inactives: top-dose activity, negative = inhibition, actives largely listed as inhibitors | Pol iota fluorescent replication assay, 10 min; note: potency is the fitted concentration of half-maximal effect
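Fluorescent replication assay read twice, at 0 min and 10 min after adding 50 nM (final) substrate. Enzyme (10 nM) and compounds were first incubated 15 min at room temperature; enzyme-free buffer wells were negative controls.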
PI5P4Ka inh: qHTS for Inhibitors of phosphatidylinositol 5-phosphate 4-kinase (PI5P4K) | Phosphatidylinositol 5-phosphate 4-kinase type-2 alpha (Homo sapiens), P48426 | PI5P4Kalpha enzyme, ADP-Glo luminescence, 60 min; stronger effect = lower value | max response, % | 330,000 compounds, 1.2% hits | AID 652105, 2013; active = max response of -50% or lower; inconclusive = between -30% and -50%; inactive = -30% or higher; note: value at the top dose of about 77 µM; % is set by controls: 0 for no effect and ±100 for the full control effect
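Enzyme plus substrate dispensed, test compounds pinned in, then ATP (5 microM final) added. After 60 min at RT, ADP-Glo reagent 1 for 45 min and reagent 2 for 30 min preceded luminescence imaging.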
Pol kappa inh: qHTS for Inhibitors of Polymerase Kappa; Potency, µM (top dose mostly 107 µM), for inactives: at the top dose activity, negative = inhibition, hits mostly inhibitors; DNA polymerase kappa (Homo sapiens), Q9UBT6; purified Pol kappa, fluorescent DNA synthesis assay, 10 min; 400,000 compounds, 0.53% hits; note: potency is the fitted concentration of half-maximal effect; % is set by controls: 0 for no effect and ±100 for the full control effect
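Here, compound and 10 nM enzyme are combined for 15 min at room temperature; adding 50 nM substrate (final) starts DNA synthesis, tracked by fluorescence at 0 and 10 min against buffer-only wells.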
Pol beta inh: qHTS Assay for Inhibitors of DNA Polymerase Beta. Potency, µM (titrated, usually from 114 µM), for inactives: top-dose activity change, negative = inhibition, actives largely listed as inhibitors. 340,000 compounds, 1.3% hits. Pol beta primer extension/strand displacement, fluorescence kinetic. P06746. AID 485314, 2010; note: potency is the fitted concentration of half-maximal effect; % is set by controls: 0 for no effect and ±100 for the full control effect
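Pol beta (10 nM) and compounds were preincubated 15 min at room temperature, then 50 nM substrate (final) started primer extension/strand displacement. Reads were taken at 0 and 10 min; concentration-response data were fitted to a four-parameter Hill equation.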
POLH inh: qHTS for Inhibitors of Polymerase Eta | AID 588591, 2011 | DNA polymerase eta (Homo sapiens), Q9Y253 | Potency, µM (doses to about 114 µM), inactives show at the top dose activity change, negative = inhibition, actives largely listed as inhibitors | 390,000 compounds, 1.2% hits | recombinant Pol eta, fluorescent DNA replication assay; note: potency is the fitted concentration of half-maximal effect; % is set by controls: 0 for no effect and ±100 for the full control effect
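Pol eta at 10 nM preincubated with compounds 15 min at room temperature; reaction started with fluorescent substrate (50 nM final) and read kinetically at 0 and 10 min.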
ALOX12 inh: Primary qHTS assay for inhibitors of human arachidonate 12S-lipoxygenase (ALOX12): Round 2 | Polyunsaturated fatty acid lipoxygenase ALOX12 (Homo sapiens), P18054 | purified 12hLO, xylenol orange hydroperoxide absorbance | Potency, µM (highest dose often 108 µM), inactives show at the top dose activity change, negative = inhibition, usual class: inhibitors | 580,000 compounds, 1.1% hits | AID 1671190, 2021; note: potency is the fitted concentration of half-maximal effect; % is set by controls: 0 for no effect and ±100 for the full control effect
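Purified human 12hLO at 150 nM in 25 mM Hepes, 0.01% Triton X-100, pH 7.0, preincubated 15 min at room temperature with compound. Reaction started with 40 uM arachidonic acid, 30 min at room temperature. Hydroperoxide measured by Fe-xylenol orange, 573/405 nm absorbance ratio.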
The depositor's hits bear a star. Hits are enriched below; roughly 2.9% of the tested compounds scored in any of these assays. Unless noted, calls come from the whole dose curve; as a rule, active = well fitted inhibition curve with a large enough effect; inconclusive = small, poorly fitted or top-dose-only effect, or another doubt; inactive = no such curve, though single readings can be large or run the other way.

Results for Cc1c(CCC(=O)NCCc2ccccc2F)c(=O)oc2c(C)c(O)ccc12 ?
ALOX12 inh: -27%

What do the screens show for `COc1ccc(C2Cn3nnc(C(=O)N4CCN(C(=O)c5cccc(C)c5)CC4)c3CO2)cc1` (centres undefined)?
ALOX12 inh: 19%

How did Cc1ccc(-c2nc(CN3CCCC3c3cccs3)co2)cc1 (centres undefined) do in these assays?
ALOX12 inh: -28%

How did O=C(COc1ccccc1)Nc1ccc(-c2nnc3n2CCCC3)cc1 do in these assays?
ALOX12 inh: 28µM*

What do the screens show for `CCCn1c(=O)[nH]c(=O)c2c1nc(-c1ccc(C#N)cc1)n2CCN1CCOCC1`?
ALOX12 inh: 28µM*

Results for COc1cccc(OC)c1C(=O)Nc1ccc(-c2nc3ccccc3o2)cc1 ?
ALOX12 inh: 40µM*

What do the screens show for `CC(C)(C)c1ccc(C(=O)OCC(=O)NCc2ccco2)cc1`?
POLI inh: 26%; PI5P4Ka inh: 5; Pol kappa inh: -9%; POLH inh: -20%; ALOX12 inh: 12%

How did CC(C)c1noc(-c2cn(C3CCCN(C(=O)c4cccc5[nH]ccc45)C3)nn2)n1 (centres undefined) do in these assays?
ALOX12 inh: 12%

How did Cn1c2ccccc2c2nnc(SCc3c(F)cccc3Cl)nc21 do in these assays?
ALOX12 inh: 26%

Results for Cc1ccc(C(=O)N/N=C2\CCc3ccccc32)c(C)c1 ?
POLI inh: 22%; PI5P4Ka inh: -12; Pol kappa inh: -3%; Pol beta inh: 0.16µM*; POLH inh: -1%; ALOX12 inh: -16%

What do the screens show for `N#C/C(=C/c1ccccc1)c1nc(-c2ccc3c(c2)-c2ccccc2C3)cs1`?
ALOX12 inh: -11%

How did Cn1c(=O)c(C#N)c(-c2ccc(F)cc2)c2cc(C(=O)c3cc(Cl)cc(Cl)c3O)cnc21 do in these assays?
POLI inh: inconclusive; PI5P4Ka inh: inconclusive; Pol kappa inh: -52%; Pol beta inh: inconclusive; POLH inh: 40µM*; ALOX12 inh: inconclusive

How did Cc1cc2oc(=O)cc(CN3CCN(CCO)CC3)c2cc1C do in these assays?
ALOX12 inh: 31%

How did C#CC(C)(CC)NC(=O)Cc1ccccc1 (centres undefined) do in these assays?
ALOX12 inh: -15%

What do the screens show for `O=c1[nH]c(/C=C\c2cccc(F)c2)nc(O)c1[N+](=O)[O-]`?
POLI inh: 0%; PI5P4Ka inh: -55*; Pol kappa inh: -7%; Pol beta inh: inconclusive; POLH inh: inconclusive; ALOX12 inh: 0%

What do the screens show for `CCC(=O)/C=C1/Sc2ccc(OC)cc2N1CCO`?
POLI inh: 71%; PI5P4Ka inh: -51*; Pol kappa inh: -1%; Pol beta inh: -13%; POLH inh: -22%; ALOX12 inh: -16%

What do the screens show for `COc1ccc(C(=O)NNC(=O)COCC(=O)Nc2ccc(C#N)cc2)cc1`?
ALOX12 inh: -4%

What do the screens show for `COc1cc(/C=N/Nc2ccc(Cl)nn2)cc(OC)c1O`?
POLI inh: -13%; PI5P4Ka inh: 0; Pol kappa inh: -24%; Pol beta inh: 1%; POLH inh: -5%; ALOX12 inh: inconclusive
